Screening results deposited in PubChem by National Center for Advancing Translational Sciences (NCATS).
Abeta yeast res – qHTS for compounds that reverse cellular toxicity of Amyloid beta (A-beta) peptide in yeast: Primary Screen | Potency, µM (series often up to 46.1 µM), most hits filed as activators | hit rate 0.063% among 410,000 | yeast expressing A-beta42, growth rescue, OD600, 48 h; response scale: 0% DMSO, 100% iron-clioquinol control; further: nearly all actives have a fitted effect of over 55% in size
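Yeast growth medium received pinned compounds, then yeast cells expressing toxic A-beta were added; plates incubated at 30 C for 48 hr. Growth read as absorbance at 600 nm, normalized to DMSO and equimolar FeCl3 plus clioquinol controls.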
TDP-43 yeast inh – qHTS of TDP-43 Inhibitors | TDP-43 expressing yeast growth rescue, BacTiter-Glo, 24 h | Potency, µM (highest dose often 46.1 µM), for the others: top-dose growth rescue (activation), hits mostly activators | hit rate 1.8% among 410,000 | AID 652104, 2013; further: % of control where 0% means no effect; nearly all actives have a fitted effect of over 50% in size
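Readout is BacTiter-Glo luminescence of cell growth, so inhibitors register as activators. TDP-43-expressing yeast at OD600=0.02 in galactose medium, after raffinose pregrowth to mid-log, were incubated with compound for 24 hr at 30 deg C.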
aSyn yeast inh – qHTS of alpha-syn Inhibitors; hit rate 0.14% among 370,000; AID 652106, 2013; Potency, µM (titrated, usually from 46.1 µM), inactives show at the top dose growth rescue (activation), actives largely listed as activators; Yeast expressing alpha-synuclein, growth rescue, BacTiter-Glo, 24 h; further: % of control where 0% means no effect; nearly all actives have a fitted effect of over 65% in size
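Readout is rescue of growth in alpha-synuclein-expressing yeast, so inhibitors of toxicity appear as activators. Growth after 24 hr at 30 deg C in galactose medium is quantified by luminescence.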
Mito fusion act – qHTS Assay for Small Molecule Inhibitors of Mitochondrial Division or Activators of Mitochondrial Fusion | S. cerevisiae fusion-defective mutant growth rescue, CellTiterGlo 48 h | Potency, µM (top dose mostly 46.1 µM), for the others: at the highest dose growth rescue (activation), most hits filed as activators | hit rate 0.23% among 320,000; further: % of control where 0% means no effect; nearly all actives have a fitted effect of over 45% in size
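Growth-rescue viability read-out: after 48 h at the non-permissive 37C in glycerol/ethanol YPEG, yeast mitochondrial fusion mutants are measured by CellTiterGlo luminescence; compounds (23 nl pinned per well) restoring growth score as division inhibitors or fusion activators.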
FUS suppressor – qHTS for Suppressors of FUS Proteinopathy: Primary screen using FUS-linked yeast assay. S. cerevisiae FUS-expressing, growth rescue, OD600, 24 h. Potency, µM (titrated, usually from 76.6 µM), hits mostly activators. hit rate 0.24% among 390,000. AID 1347120, 2019;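 further: plate controls were DMSO vehicle for no effect and reference control for full effect; nearly all actives have a fitted effect of over 55% in size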
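S. cerevisiae expressing FUS from galactose induction served as the toxicity model. Growth after 24hr at 30C, read as absorbance at 600 nm, indicates suppression of toxicity; compounds dosed at several concentrations.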
* marks the source's active call; other numbers are inactive results; i = inactive; ? = inconclusive; / = no result shown; ! = not active in a repeat; [ ] = remark or other dose. In the library only some 2.2% were active in any assay of this set; here they are far more common. The call rests on the fitted dose curve; in most records, active means well fitted curve in the direction sought with a large enough effect; inconclusive means small, poorly fitted or top-dose-only effect, or another doubt; inactive means no such curve, though single readings can be large; an effect the other way counts as inactive or inconclusive. Potency means the concentration at half of the fitted maximal effect.

SMILES | Abeta yeast res | TDP-43 yeast inh | aSyn yeast inh | Mito fusion act | FUS suppressor
O=C(NCc1ccccc1)c1nc2ccccc2s1 | i | 22.4µM* | -18.7% | -2.3% | i
N#C/C(=C(/O)CSc1nnc(Cc2cccs2)n1C1CCCCC1)c1nc2ccccc2[nH]1 | i | 8.7% | 0.3% | ? | 50.1µM*
Cc1ccccc1CSCC(=O)Nc1ccccc1F | i | ? | 0.4% | -2.6% | i
CC(C)(C)C(=O)NC(=S)NNC(=O)c1ccc(Cl)cc1Cl | i | -56.3% | 5.01µM* | -1.1% | i
Cc1ccc(S(=O)(=O)Nc2ccc(C(=O)N3CCN(c4ccccc4O)CC3)cc2)cc1[N+](=O)[O-] | i | -10.1% | -0.3% | ? | 12.6µM*
Cc1cccc(/C(N)=N/OC(=O)Cc2cccc3ccccc23)c1 | i | 11.2µM* | -29.1% | 4.2% | i
Cc1cc(Nc2ccccc2)n(-c2cccc(Cl)c2)n1 | i | 14.1µM* | -8.6% | 0.6% | i
O=[N+]([O-])c1ccc(CNc2ccc(Cl)cc2)s1 | ? | ? | -9.2% | -4.1% | i
COc1ccc(NC(=O)Oc2ccccc2)cc1Cl | i | 17.8µM* | 9.9% | -0.7% | i
Fc1ccc(N/N=C/c2ccc(N3CCOCC3)cc2)c(F)c1 | i | 17.8µM* | 12.8% | 1.2% | i
Cc1ccc(SCC(=O)O/N=C(\N)c2cccnc2)cc1 | i | 10µM* | 0.6% | 1.4% | i
C[C@@H]1OC(c2ccccc2)N(C)[C@H]2C[C@H]3c4[nH]c5cccc(-c6ccccc6)c5c4CCN3C[C@@H]12 (stereo partly specified) | / | / | / | / | i
COc1ccc(OC)c(NC(=O)COC(=O)c2nc(Cl)ccc2Cl)c1 | i | 11.8% | 4.0% | 3.3% | i
CCN(C(=O)C1CCCN(c2ncnc3c2nc2n3CCCCC2)C1)c1cccc(Cl)c1 (stereo unspecified) | i | 25.1µM* | -14.5% | 18.5% | ?
Fc1ccc(-c2csc(Nc3ccccn3)n2)c(F)c1 | ? | ? | -1.7% | -8.7% | i
COc1ccc(C2C(=O)N(C3CCCCCC3)CC(=O)N2CCC2=CCCCC2)cc1 (stereo unspecified) | i | 4.1% | / | / | i
CC(C)(C)OC(=O)N(c1cccc2cccnc12)S(=O)(=O)c1ccccc1Br | / | / | -4.1% | / | /
COc1cc(Nc2nc(SCC(=O)c3ccc(Cl)c(Cl)c3)nc3ccccc23)cc(OC)c1 | i | 12.6µM* | / | / | i
CCc1cccc(NC(=O)CSc2nncn3c2cc2sccc23)c1 | i | 12.5% | / | / | i
Cc1ccc(-c2nc3cc(C)c(Br)c(C)n3c2CC2CCCCC2)cc1 | i | 16.4% | -9.6% | / | i
CCCCNC(=O)NCC1CCN(Cc2ccc(OC)cc2)CC1 | / | / | / | / | i
c1ccc2c(c1)ccc1ccccc12 | i | -0.1% | -2.6% | / | i
Cc1ccc(C)c(N2CCN(C(=O)NCc3noc4ccc(C)cc34)CC2)c1 | i | ? | / | / | i
O=[N+]([O-])c1cc(C(F)(F)F)ccc1NCCc1c[nH]c2ccccc12 | i | 22.4µM* | 4.1% | -7.0% | i
O=C1CC(c2ccccc2)Sc2ccccc2N1 (stereo unspecified) | i | 11.2µM* | / | -8.6% | i
SMILES | Abeta yeast res | TDP-43 yeast inh | aSyn yeast inh | Mito fusion act | FUS suppressor
O=C(Cc1ccc(Cl)cc1)Nc1nnc2n1CCS2 | i | 17.2% | ? | / | i
COc1nc2ccccc2nc1N1CCN(Cc2ccc3c(c2)OCO3)CC1 | i | 14.1µM* | 0.9% | 6.6% | i
Cc1ccc(NC(=O)CN2C=NS(=O)(=O)c3ccccc32)cc1 | i | 0.0%[9.22 µM] | / | / | i
Cc1cccc(-n2nnnc2SCC(=O)NCC2CCCO2)c1 (stereo unspecified) | i | -19.9% | -5.1% | 17.8µM* | i
CCN(Cc1ccccc1)C(=O)Cn1c(=O)n(-c2ccccc2)c(=O)c2c1c1cc(C)ccc1n2C | i | 23.9% | / | / | i
COc1ccc(Oc2nc(C)nc3c2oc2ccccc23)cc1 | i | 15.8µM* | 10.2% | 1.8% | i
CC(=O)C1=C(c2ccc(F)cc2)N(C(C)=O)n2c(nnc2C2CCCCC2)S1 | i | 12.3% | / | / | ?
CCn1c(CN2c3ccccc3Sc3ccccc32)n[nH]c1=S | 15.8µM* | -0.1% | 21.3% | 23.9% | i
COc1ccc(-n2ncc3c(NC4CCCC4)ncnc32)cc1 | i | ? | / | / | i
COc1ccc(-c2c(Cc3ccccc3)nc(NC(=O)c3ccccc3)n2Cc2ccccc2)cc1 | / | / | / | / | i
C[C@@H](C(=O)NCCc1ccccc1)N1C(=O)N2CCc3c([nH]c4ccccc34)[C@@]2(C)C1=O | i | 35.5µM* | ? | -4.5% | i
N#Cc1nc(-c2ccc(OCc3ccccc3Cl)cc2)oc1N1CCC(C(N)=O)CC1 | / | / | 2.5% | / | /
O=C(COC(=O)c1ccc(-c2ccc([N+](=O)[O-])cc2)o1)NC(=O)NC12CC3CC(CC(C3)C1)C2 | ? | ? | -1.6% | 10µM* | /
NCC(=O)c1c[nH]c2ccccc12 | / | / | -1.5% | / | /
COc1ccc(-c2c3c(=O)n(C)c(=O)n(C)c3c3c(-c4cccc(C)c4)nc4ccccc4n23)cc1 | i | 15.8µM* | / | / | i
COc1ccc(C=C(C(C)=O)C(=O)c2ccccc2)cc1 | i | 20µM* | ? | / | i
CCOC(=O)c1scc(-c2ccccc2)c1S(=O)(=O)N1CCN(c2ccccc2OC)CC1 | i | 18.8% | / | / | i
COc1ccc(-c2cnc(C)o2)cc1S(=O)(=O)Nc1ccc(OC(F)(F)F)cc1 | i | 22.4µM* | / | / | i
CCCCCCCCCCCCCCCC[n+]1cccc(C(=O)N(CC)CC)c1 | i | -17.9% | -10.0% | -34.0% | 28.2µM*!
O=[N+]([O-])c1ccc(CNc2ccc(F)cc2)s1 | ? | 12.6µM* | 2.8% | 0.1% | i
CCCCN1C(=O)C(CC(=O)NCCCCc2ccccc2)CC(C(=O)N2CCOCC2)=C1C (stereo unspecified) | i | 25.4% | 20µM* | / | i
Cc1cc(C)nc(N(C#N)CCOc2ccc(Cl)cc2)n1 | i | 17.8µM* | -43.2% | 7.0% | i
